Laboratory results: PubChem BioAssay AID652195 (Johns Hopkins Ion Channel Center, 2013)
Calls of active or inactive are those of the source.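 The calls were made as follows: active = peak TRPC6 channel inhibition above 30% at some tested dose, with a fitted dose response curve; inactive = no inhibition at any dose or no curve fitted.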

What follows are compounds tested against Short transient receptor potential channel 6 (Mus musculus) (UniProt Q61143) (assay: mouse TRPC6 channel blockers, concentration series – HEK293 cells, membrane potential dye, quadruplicate, selectivity assay for selective TRPC4 inhibitor project, dose response (AID 652195)). Conditions: FDSS; series mostly up to 20 µM; membrane potential ratio (lower = inhibition): at the top concentration.
Sequence of Short transient receptor potential channel 6 (Mus musculus) (Q61143 whole entry, looked up): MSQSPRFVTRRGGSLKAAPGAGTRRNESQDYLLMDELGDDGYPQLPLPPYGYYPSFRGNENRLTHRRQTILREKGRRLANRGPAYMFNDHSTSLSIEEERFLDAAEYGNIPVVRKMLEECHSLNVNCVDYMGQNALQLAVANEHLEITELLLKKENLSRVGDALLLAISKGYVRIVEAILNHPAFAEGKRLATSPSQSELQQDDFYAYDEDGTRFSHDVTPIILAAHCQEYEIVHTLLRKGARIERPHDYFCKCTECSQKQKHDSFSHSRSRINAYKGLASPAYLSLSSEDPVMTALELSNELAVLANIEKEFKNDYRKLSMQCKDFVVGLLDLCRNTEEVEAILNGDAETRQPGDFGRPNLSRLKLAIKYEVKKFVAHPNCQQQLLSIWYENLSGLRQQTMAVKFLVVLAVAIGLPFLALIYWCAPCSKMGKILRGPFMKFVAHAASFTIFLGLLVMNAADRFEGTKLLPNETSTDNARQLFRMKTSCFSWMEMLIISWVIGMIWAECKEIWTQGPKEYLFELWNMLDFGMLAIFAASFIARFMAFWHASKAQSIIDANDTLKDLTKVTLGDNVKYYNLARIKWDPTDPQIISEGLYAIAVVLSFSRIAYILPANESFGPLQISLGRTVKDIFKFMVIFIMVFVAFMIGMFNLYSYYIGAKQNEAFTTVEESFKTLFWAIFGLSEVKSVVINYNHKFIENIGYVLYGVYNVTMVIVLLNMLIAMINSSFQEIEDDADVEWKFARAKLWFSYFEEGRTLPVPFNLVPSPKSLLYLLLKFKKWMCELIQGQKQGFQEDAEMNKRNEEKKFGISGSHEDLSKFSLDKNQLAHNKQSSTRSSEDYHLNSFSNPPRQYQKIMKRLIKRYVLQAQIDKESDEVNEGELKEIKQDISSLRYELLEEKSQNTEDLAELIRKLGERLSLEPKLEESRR

Membrane potential ratio (lower = inhibition), inactive:
Cc1cc(-n2cccc2)nc2ccccc12 41.5, FC1(F)CCN(c2ccc3ccccc3n2)CC1 39.6, OC1CCN(c2ccc3ccccc3n2)C1 (centres undefined) 42.2, Cc1cc(-n2ccnc2)nc2ccccc12 50.2, Cc1cc(N2CCCC(F)C2)nc2ccccc12 (centres undefined) 35.9, C[C@H]1CCCN1c1ccc2ccccc2n1 30.5, Cc1cc(N(C)C)nc2ccccc12 37.2, Cc1cc(N2CCC(O)C2)nc2ccccc12 (centres undefined) 33.5, c1ccc2nc(N3CCCC3)ccc2c1 35.8, Cc1cc(N2CCC(F)(F)CC2)nc2ccccc12 43.2, FC1CCCN(c2ccc3ccccc3n2)C1 (centres undefined) 43.5, OC1CCN(c2ccc3ccccc3n2)CC1 50.8, Cc1cc(N2CCC(O)CC2)nc2ccccc12 44.3, FC1CCN(c2ccc3ccccc3n2)CC1 37.4, O=C1CCN(c2ccc3ccccc3n2)CC1 43.8, Cc1cc(-n2cccn2)nc2ccccc12 42.6, Cc1cc(N2CCC(F)CC2)nc2ccccc12 37.7, OC1CCCN(c2ccc3ccccc3n2)C1 (centres undefined) 36.9, Cc1cc(N2CCC(=O)CC2)nc2ccccc12 40.5
